According to PubChem BioAssay (NCI):
About 79,000 compounds went through this panel and 15% of them were active in at least one assay; those are over-represented in the sample as a whole. Active and inactive are the calls of the source. No stated cut-off is given here; in the data, active means growth inhibition above about 70%; inactive means the rest.

Experiments:
[1] = NCI Yeast Anticancer Drug Screen. Data for the rad50 strain (AID 155);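 further: 0% = growth of vehicle-only cultures of the same strain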; conditions: S. cerevisiae rad50 strain growth inhibition, stronger effect = higher value
Outline: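 Readout: growth inhibition relative to vehicle-treated cultures. Compound exposure was carried out in a genetically defined yeast strain deficient in DNA damage repair.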

[2] = NCI Yeast Anticancer Drug Screen. Data for the mec2-1 strain (AID 157); conditions: S. cerevisiae mec2-1 strain, stronger effect = higher value
Outline: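 Readout is yeast growth inhibition, normalised to vehicle-treated controls, in the mec2-1 strain exposed to compound.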

[3] = NCI Yeast Anticancer Drug Screen. Data for the sgs1 mgt1 strain (AID 161);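 further: 0% = growth of cultures given vehicle only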; conditions: S. cerevisiae sgs1 mgt1 strain, stronger effect = higher value
Outline: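 Yeast cells carrying a defined DNA-repair defect were exposed to test compounds. Growth inhibition was measured relative to vehicle-treated controls.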

[4] = NCI Yeast Anticancer Drug Screen. Data for the cln2 rad14 strain (AID 165);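 further: 0% = growth equal to vehicle treated cultures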; conditions: S. cerevisiae cln2 rad14 strain, stronger effect = higher value
Outline: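 Relative to vehicle controls, growth inhibition of compound-treated cln2 rad14 yeast was recorded.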

[5] = NCI Yeast Anticancer Drug Screen. Data for the bub3 strain (AID 167); conditions: S. cerevisiae bub3 mutant strain, stronger effect = higher value
Outline: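 Readout: yeast growth inhibition, expressed relative to vehicle-only wells. The test organism is a mutant strain from a panel with lesions in DNA repair or checkpoint genes.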

[6] = NCI Yeast Anticancer Drug Screen. Data for the mlh1 rad18 strain (AID 175); conditions: S. cerevisiae mlh1 rad18 strain growth inhibition, stronger effect = higher value
Outline: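 Test agents were incubated with a yeast strain of defined genotype (DNA damage repair defect). Inhibition of growth was derived by comparison with vehicle-exposed cultures.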

[7] = at 5.0 µM (retest, dose inferred, filed as 0.5)
[8] = at 50.0 µM (retest, dose inferred, filed as 5.0)

Measured: growth inhibition

CCC(Cl)COP(=O)(OC(c1ccc(Cl)c(Cl)c1)P(=O)(OCC(Cl)CC)OCC(Cl)CC)C(CC)CCl (centres undefined)
active: [1]; [8] 71% | [1]; at 50.0 µM 86.7% | [2]; at 50.0 µM 96.2% | [3]; at 50.0 µM 94.2% | [4]; at 50.0 µM 83.5% | [5]; at 50.0 µM 79.5% | [6]; [8] 80% | [6]; at 50.0 µM 94.2%
inactive: [1]; [7] 6% | [2]; [7] -81% | [2]; [8] 45% | [3]; [7] -3% | [3]; [8] 45% | [4]; [7] -4% | [4]; [8] 57% | [5]; [7] -2% | [5]; [8] 57% | [6]; [7] 6%

Cc1ccc(S)c(S)c1
inactive: [1]; [7] 65% | [1]; [8] 53% | [1]; at 50.0 µM 63.4% | [2]; [7] 52% | [2]; [8] 34% | [2]; at 50.0 µM 35.9% | [3]; [7] 44% | [3]; [8] 28% | [3]; at 50.0 µM 39.3% | [5]; at 50.0 µM 64.6% | [6]; at 50.0 µM 41.5%
active: [4]; [7] 81% | [4]; [8] 93% | [4]; at 50.0 µM 77.7% | [5]; [7] 92% | [5]; [8] 93% | [6]; [7] 95% | [6]; [8] 93%

COc1cc(C(=O)OCC(C)C)ccc1O
active: [5]; [7] 96% | [5]; [8] 98%
inactive: [1]; [7] 3% | [1]; [8] 33% | [1]; at 50.0 µM 15.1% | [2]; [7] 3% | [2]; [8] 4% | [2]; at 50.0 µM 6.2% | [3]; [7] 2% | [3]; [8] 8% | [3]; at 50.0 µM 2.8% | [4]; [7] 2% | [4]; [8] 14% | [4]; at 50.0 µM -16.1% | [5]; at 50.0 µM 45.3% | [6]; [7] -5% | [6]; [8] 13% | [6]; at 50.0 µM 3.3%
